BoNT-F LC inh – BoNT/F light chain protease inhibitors, primary screen, biochemical, flow cytometry, MLPCN library; inhibition, % at 10 µM; hit rate 0.22% among 360,000; AID 588497, 2011; Multiplex microsphere protease cleavage assay; in the data active = inhibition above about 35%, passing the limit was not always enough; inconclusive = no clear call, values can overlap the other calls; also: plate controls were buffer without enzyme for full effect and enzyme alone for no effect
Anthrax LF prot – Bacillus anthracis LF protease inhibitors, primary screen, biochemical, multiplex microsphere, MLPCN library. Lethal factor (Bacillus anthracis), P15917. multiplex microsphere protease cleavage assay. inhibition, % at 10 µM. hit rate 0.12% among 360,000. AID 588501, 2011; also: plate controls were buffer without enzyme for full effect and enzyme alone for no effect
Target sequence (P15917 whole entry, looked up): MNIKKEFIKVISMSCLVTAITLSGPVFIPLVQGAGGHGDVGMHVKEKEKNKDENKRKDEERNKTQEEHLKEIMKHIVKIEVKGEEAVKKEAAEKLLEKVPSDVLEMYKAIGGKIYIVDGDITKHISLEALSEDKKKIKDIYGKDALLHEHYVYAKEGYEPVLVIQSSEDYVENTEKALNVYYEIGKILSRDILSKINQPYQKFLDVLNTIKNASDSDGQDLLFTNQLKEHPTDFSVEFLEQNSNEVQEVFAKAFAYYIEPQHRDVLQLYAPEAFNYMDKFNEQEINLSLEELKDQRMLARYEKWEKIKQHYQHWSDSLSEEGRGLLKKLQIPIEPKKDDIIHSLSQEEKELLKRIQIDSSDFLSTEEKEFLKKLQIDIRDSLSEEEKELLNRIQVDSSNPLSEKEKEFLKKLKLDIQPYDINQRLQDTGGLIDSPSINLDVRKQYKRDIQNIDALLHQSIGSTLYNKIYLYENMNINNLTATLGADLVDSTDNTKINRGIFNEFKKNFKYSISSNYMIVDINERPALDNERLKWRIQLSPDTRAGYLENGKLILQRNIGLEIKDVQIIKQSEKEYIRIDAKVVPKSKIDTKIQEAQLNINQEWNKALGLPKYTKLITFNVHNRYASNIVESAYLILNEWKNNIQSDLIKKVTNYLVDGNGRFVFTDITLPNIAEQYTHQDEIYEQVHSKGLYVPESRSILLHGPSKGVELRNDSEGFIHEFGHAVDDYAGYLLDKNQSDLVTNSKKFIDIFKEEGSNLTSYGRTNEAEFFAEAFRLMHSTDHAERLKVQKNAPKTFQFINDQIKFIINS
Bead autofluor – counter-screen for toxin protease inhibitors: compound fluorescence; compound autofluorescence counterscreen, microsphere flow cytometry; stronger effect = higher value; fluorescence intensity (concentration not given with the values); hit rate 3.1% among 360,000; AID 624483; in the data active = fluorescence intensity above about 16000; inconclusive = no clear call, values can overlap the other calls
BoNT-A LC inh2 – BoNT/A light chain protease inhibitors, primary screen, biochemical, flow cytometry, MLPCN library. inhibition, % at 10 µM. multiplex microsphere protease substrate cleavage. hit rate 0.17% among 360,000. Botulinum neurotoxin type A light chain protease (Clostridium botulinum A str. ATCC 3502); also: plate controls were buffer without enzyme for full effect and enzyme alone for no effect
TcdB inh – TcdB glycohydrolase inhibitors, primary screen, biochemical, single point, plate reader; TcdB glycohydrolase enzymatic assay; inhibition, % at 9.99 µM; hit rate 0.24% among 350,000; AID 652162, 2013; in the data active = inhibition above about 10%
* marks the source's active call; other numbers are inactive results; ? = inconclusive; nt = not tested or not shown. This excerpt belongs to a sample that is enriched for hits. Rule as the data show it, unless noted: active = inhibition above about 30%; inconclusive = no clear call, values can overlap the other calls; inactive = below that.

SMILES	BoNT-F LC inh	Anthrax LF prot	Bead autofluor	BoNT-A LC inh2	TcdB inh
Cc1cccc(S(=O)(=O)c2c(N)n(/N=C/c3cccnc3)c3nc4ccccc4nc23)c1	-1.9	2.5	5409	0.4	nt
CCCCn1c(=NC(=O)c2ccc3c(c2)OCO3)c(C#N)cc2c(=O)n3cccc(C)c3nc21	38.4*	49.0*	2551	62.7*	nt
COc1cccc(-c2nnc3n2N=C(c2cc(OC)ccc2OC)CS3)c1	-5.4	4.3	5429	0.0	nt
CN1C(=O)c2cc(NC(=O)c3cccs3)ccc2OC[C@H]2O[C@H](CC(=O)O)CC[C@@H]21	nt	nt	nt	nt	0.1
CC(=NCCCN1CCOCC1)c1c(O)[nH]c(=O)[nH]c1=O	6.2	-3.0	20875*	4.1	nt
Cc1ccccc1CNC(=O)C1CCCN(c2nnc(C)c3c(C)n(-c4ccccc4)nc23)C1 (stereo unspecified)	3.7	-1.8	10752	-4.0	0.2
C/C=C/c1ccc2c(c1)[C@H]1[C@H](CCN1S(=O)(=O)c1ccccc1C)[C@@H](CO)N2	nt	nt	nt	nt	0.1
Cc1cccc(C)c1N(CC(O)Cn1c2ccccc2c2ccccc21)S(C)(=O)=O (stereo unspecified)	1.2	-0.2	21877*	1.5	nt
CN1CC[n+]2cnc3ccccc3c21	5.5	-11.9	18857*	?	nt
COC(=O)c1cc(NC(=O)Nc2cc(OC)ccc2OC)cc(C(=O)OC)c1	-2.0	-1.5	23932*	-0.3	nt
O=C(Nc1cc(C(F)(F)F)cc(C(F)(F)F)c1)c1ccc(Cn2cc(C(F)(F)F)ccc2=O)cc1	-3.0	0.2	20069*	?	nt
CC(C)CC(=O)NC(=S)Nc1ccccc1C(F)(F)F	-6.3	-3.2	2549	-0.6	-0.1
CCC(CC)NC(=O)COC(=O)c1ccc(OCC(=O)Nc2ccccc2OC)c(OC)c1	6.8	-1.7	21089*	?	nt
COCCCN1C(=O)c2ccc(C(=O)O)cc2C1=O	7.1	-3.2	21024*	5.7	nt
CCOc1cc(C(=O)OCC(=O)c2c[nH]c3ccccc23)ccc1OCC(=O)N1CCOCC1	?	-0.3	4307	-0.2	nt
O=C(C[C@@H]1C=C[C@@H](NC(=O)C2CCOCC2)[C@H](CO)O1)NCc1ccncc1	nt	nt	nt	nt	-0.7
Cc1c(NS(=O)(=O)c2ccc3[nH]c(=O)[nH]c3c2)c(=O)n(-c2ccccc2)n1C	6.5	1.3	20240*	6.3	nt
COc1ccc(NC(=O)COC(=O)c2ccc(-n3nc(C)cc3C)cc2)cc1OC	-0.9	-5.8	7822	1.0	0.8
O=C(NCc1ccccc1)c1noc2c1CCCCC2	-1.7	-1.9	16329*	-0.6	nt
CCN(C(=O)Cc1c(C(=O)O)[nH]c2ccccc12)c1cc(OC)ccc1OC	-1.1	-4.0	20129*	0.3	nt
CCCCC(=O)Nc1c(O)c2ccccc2[nH]c1=O	-0.8	-0.5	21304*	-1.5	nt
COCc1cc(=O)[nH]c(/N=C(\N)Nc2ccc(C)cc2)n1	-5.3	0.5	21003*	?	nt
Cc1cc(C)n2nc(-c3cnn(C)c3C(F)(F)F)c(Cl)c2n1	0.4	-4.6	9165	-0.6	nt
COCC(=O)Nc1ccc2c(c1)C(=O)N(C)C[C@H](OC)[C@@H](C)CN(C(=O)c1cccnc1)[C@H](C)CO2	nt	nt	nt	nt	-0.7
CCOC(=O)NC(CC(=O)O)c1ccc(OC)c(OC)c1 (stereo unspecified)	-1.1	0.4	16400*	-0.1	nt
SMILES	BoNT-F LC inh	Anthrax LF prot	Bead autofluor	BoNT-A LC inh2	TcdB inh
Nn1c(SCc2nc3ccccc3[nH]2)nnc1-c1ccccc1	0.7	-6.4	?	1.9	nt
CCOc1ccc(NC(=O)c2ccccc2OCC(=O)c2ccc(C)cc2)cc1	2.5	-0.3	23534*	-0.7	nt
C[C@@H]1CN([C@H](C)CO)C(=O)c2cc(NS(=O)(=O)c3cccs3)ccc2O[C@H]1CN(C)S(=O)(=O)c1cn(C)cn1	nt	nt	nt	nt	1.8
COC(=O)Cc1c(O)ccn(Cc2cccc3ccccc23)c1=O	0.0	-0.7	21316*	1.0	nt
Cc1ccc(Cl)cc1N(Cc1ccc(C(=O)NCc2cccnc2)cc1)S(=O)(=O)c1ccccc1	2.5	0.0	22366*	?	nt
COc1cccc(OCCCn2cc(/C=C3/C(=N)N4C=C(C)SC4=NC3=O)c3ccccc32)c1	-44.6	4.9	24218*	49.6*	0.7
COc1ccc(NC(=O)Nc2ccc3c(c2)C(=O)N([C@H](C)CO)C[C@@H](C)[C@H](CN(C)S(=O)(=O)c2ccccc2)OCCCC[C@@H](C)O3)cc1	nt	nt	nt	nt	0.1
O=C(Cc1ccccc1)NNC(=S)NC(=O)c1cccnc1	nt	nt	nt	nt	18.8*
C[C@@H]1CCCCO[C@@H](CN(C)S(=O)(=O)c2ccccc2)[C@H](C)CN([C@@H](C)CO)C(=O)c2cc(NC(=O)Nc3cccc4ccccc34)ccc2O1	nt	nt	nt	nt	-0.1
COc1ccccc1N1CCN(C(=O)Nc2cccc(Cl)c2)CC1	-12.9	-3.9	17904*	?	0.9
Cc1cccc(NC(=O)CSc2nnc(-c3cnccn3)n2Cc2ccco2)c1	-3.3	1.3	23296*	?	nt
Cc1nn(-c2ccccc2)c(C)c1/C=N/N1CCN(c2ccccc2)CC1	-5.5	-5.7	20444*	-1.8	-0.6
Cc1cc(C)n(-c2nnc(C)n2/N=C/c2ccccc2F)n1	2.2	-0.8	22946*	-0.4	nt
Cc1ccccc1OCCN1C(=O)NC2(CCc3ccccc32)C1=O (stereo unspecified)	0.8	0.3	20031*	0.9	nt
COc1ccc(S(=O)(=O)N(C)C[C@@H]2OCCCC[C@@H](C)Oc3ccc(NC(=O)CCC(F)(F)F)cc3C(=O)N([C@H](C)CO)C[C@H]2C)cc1	nt	nt	nt	nt	1.1
CC=Cc1ccc2n(c1=O)C[C@H]1[C@H](CO)[C@@H](C(=O)NCC(F)(F)F)[C@@H]2N1C(C)=O (mixture of isomers)	nt	nt	nt	nt	-0.2
Cc1ccc(S(=O)(=O)N(C)C[C@H]2Oc3c(NC(=O)Nc4cccc5ccccc45)cccc3C(=O)N([C@H](C)CO)C[C@@H]2C)cc1	nt	nt	nt	nt	-9.9
COc1ccc(-c2nn3c(-c4ccccc4)nnc3s2)cc1	-0.5	-0.1	20178*	0.2	nt
CC(=O)c1cccc(NC(=O)C2CC(c3ccc(F)cc3)=NO2)c1 (stereo unspecified)	21.2	-3.7	4262	-0.2	nt
Cc1noc(C)c1COC(=O)CCOc1ccccc1	-3.6	-1.3	17725*	-2.5	nt
CCC(C)(C)NC(=O)CN(Cc1cccs1)C(=O)CNS(=O)(=O)c1ccc(C)cc1	-1.7	-3.3	16739*	-1.0	nt
CN1CCN(c2nc3c(c(=O)[nH]c(=O)n3C)n2CCSc2nc3ccccc3s2)CC1	-4.6	-4.7	5133	-0.1	0.3
CCOC(=O)C1CCN(C(=S)Nc2cccc(C)c2)CC1	-6.3	-4.5	13162	-0.8	0.8
COc1ccccc1-c1cc(-c2cc(Cl)ccc2O)n[nH]1	1.1	1.8	22763*	0.7	nt
Cc1ccc2c(c1)-c1c(cnn1CC(=O)NC(C)CCc1ccco1)CO2 (stereo unspecified)	-11.9	-10.7	6080	-0.4	10.8*
C[C@H](CO)N1C[C@H](C)[C@@H](CN(C)Cc2ccc(C(F)(F)F)cc2)Oc2ccc(NC(=O)Nc3cccc4ccccc34)cc2C1=O	nt	nt	nt	nt	-0.1
